Screens from PubChem.
PG9 Ab binder – small molecules binding HIV-1 gp120 antibody PG9. inhibition, % at 6.7 µM. 360,000 tested, 0.43% active. TR-FRET gp120-PG9 antibody binding; in the data active = inhibition above about 8.5%
ABCB6 inh 2 – inhibitors of human ABC transporter ABCB6. Q9NP58. K562-ABCB6 porphyrin accumulation, flow cytometry, 1 h; active compounds read low. fluorescence ratio to DMSO, % at 10 µM. 360,000 tested, 0.19% active;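 active = fluorescence ratio to DMSO below 75%, the collection mean minus 3 SD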;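 note: signal is porphyrin accumulated inside mitochondria; 100% equals median channel fluorescence of DMSO control wells; lower ratio means ABCB6 inhibition with less porphyrin fluorescence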
Granule exo inh – lytic granule exocytosis inhibition; TALL-104 LAMP-1 surface exposure, flow cytometry; cells stimulated with thapsigargin and PMA; AID 651702; inhibition, % at 10 µM; 360,000 tested, 0.66% active;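 active = inhibition above about 55%, limit read from the data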
VLA-4 inh – inhibition in a human VLA-4 binding assay; VLA-4 expressing cells, ligand binding flow cytometry; inhibition, % (about 7 µM as worked out from the volumes in the protocol); 330,000 tested, 0.2% active; in the data active = inhibition above about 50%
NR1D1 modulator – modulators of human Rev-erb alpha DNA binding; P20393; Rev-erbα–FITC-DNA binding, fluorescence polarization, 90 min; activity, % at 10 µM; 370,000 tested, 0.79% active;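 active = activity above about 14%, limit read from the data; passing the limit was not always enough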;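 note: 0% = DMSO wells with 35 nM protein and 100% = DMSO wells with 750 nM protein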
Granule exo CP1 – blocks lytic granule exocytosis; inhibition, % at 10 µM; TALL-104 cells, LAMP-1 externalization, flow cytometry; stimulated with PMA plus thapsigargin; shares compounds with Granule exo inh; 1,500 tested, 11% active; AID 651954; in the data active = inhibition above about 60%;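 note: 0% = stimulated vehicle wells and 100% = unstimulated wells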
An asterisk follows results filed as active. Most compounds without a hit are left out; they make up all but 2% or so of the library.

How did COCCCNC(=O)c1ccccc1N(Cc1ccccc1)S(=O)(=O)c1ccccc1 do in these assays?
PG9 Ab binder: 0; ABCB6 inh 2: 106; Granule exo inh: 69*; VLA-4 inh: 8; NR1D1 modulator: 1; Granule exo CP1: -5

How did CCCCNC(=O)c1cc2c(=O)n(CC)c3ccccc3c2s1 do in these assays?
PG9 Ab binder: 1; ABCB6 inh 2: 96; Granule exo inh: 60*; VLA-4 inh: 4; NR1D1 modulator: 19; Granule exo CP1: -11

What do the screens show for `CCN1CCN(CCNC(=O)c2ccc(/C=C3/Sc4ccccc4N(Cc4ccccc4C)C3=O)cc2)CC1`?
PG9 Ab binder: 1; ABCB6 inh 2: 105; Granule exo inh: 66*; NR1D1 modulator: -2; Granule exo CP1: 29

How did Cc1ccc(-n2c(SCC(=O)Nc3cc(S(=O)(=O)N4CCOCC4)ccc3Cl)nc3ccccc3c2=O)cc1 do in these assays?
PG9 Ab binder: 0; ABCB6 inh 2: 96; Granule exo inh: -3; VLA-4 inh: -11; NR1D1 modulator: 12

What do the screens show for `Cc1cccc(C)c1OCC(O)CN(Cc1ccccc1O)C1CCCCC1` (configuration not stated)?
PG9 Ab binder: 0; ABCB6 inh 2: 96; Granule exo inh: 57*; VLA-4 inh: -2; NR1D1 modulator: 1; Granule exo CP1: -4

Results for CN1C2=N[C@H](c3ccccc3Br)CC(=O)N2/C(=C\c2ccccc2)[C@@H]1c1ccccc1 ?
NR1D1 modulator: -2

What do the screens show for `CN(c1ccc(OCc2ccc([N+](=O)[O-])cc2)cc1)S(=O)(=O)c1ccccc1`?
PG9 Ab binder: -1; ABCB6 inh 2: 94; Granule exo inh: 61*; VLA-4 inh: 4; NR1D1 modulator: -6; Granule exo CP1: -14

What do the screens show for `Cc1cc(C)c(O)c(C(=O)CC2CC(=O)NC(=O)C2)c1`?
PG9 Ab binder: -1; NR1D1 modulator: 1

Results for O=C(O)c1cc(Br)ccn1 ?
PG9 Ab binder: 0; ABCB6 inh 2: 85; Granule exo inh: -2; VLA-4 inh: 22; NR1D1 modulator: -8

What do the screens show for `CN(C)c1ccc(NC(=S)OC2CCC23CCC(c2ccccc2)CC3)cc1` (configuration not stated)?
NR1D1 modulator: -1

How did COc1ccc(C(=O)NCC2(c3ccccc3)CCCC2)c(OC)c1 do in these assays?
PG9 Ab binder: 0; ABCB6 inh 2: 98; Granule exo inh: 88*; VLA-4 inh: 5; NR1D1 modulator: 5; Granule exo CP1: 6

What do the screens show for `COc1ccc2[nH]cc(C=O)c2c1`?
PG9 Ab binder: 0; ABCB6 inh 2: 99; Granule exo inh: 1; VLA-4 inh: 2; NR1D1 modulator: -4

Results for Cn1nc(N)c2c(-c3ccc(Cl)cc3)c(C#N)c(N)nc21 ?
PG9 Ab binder: 0; ABCB6 inh 2: 101; Granule exo inh: 5; VLA-4 inh: 1; NR1D1 modulator: 3

How did COC(=O)C1C(c2ccccc2)C(C(=O)OCc2ccco2)C1c1ccccc1 (configuration not stated) do in these assays?
ABCB6 inh 2: 97; Granule exo inh: 69*; VLA-4 inh: -7; NR1D1 modulator: 2; Granule exo CP1: 27

What do the screens show for `COC(=O)C(NC(=O)CNS(=O)(=O)c1ccc(Br)cc1)c1ccccc1` (configuration not stated)?
PG9 Ab binder: -3; ABCB6 inh 2: 93; Granule exo inh: 62*; VLA-4 inh: -2; NR1D1 modulator: 1; Granule exo CP1: -5

What do the screens show for `O=C(/C=C/c1c[nH]c2ccccc12)c1ccccc1`?
PG9 Ab binder: -1; ABCB6 inh 2: 99; Granule exo inh: -3; VLA-4 inh: 1; NR1D1 modulator: -4

How did CCN(CC)S(=O)(=O)c1ccc(Oc2ccccc2OC)cc1 do in these assays?
PG9 Ab binder: 1; ABCB6 inh 2: 99; Granule exo inh: 69*; VLA-4 inh: -10; NR1D1 modulator: -3; Granule exo CP1: -3

Results for CCCCc1ccc2nc(NC(=O)c3ccc(Br)o3)sc2c1 ?
NR1D1 modulator: 4

What do the screens show for `O=C(c1cc(S(=O)(=O)N2CCOCC2)c(Cl)cc1Cl)N1CCN(S(=O)(=O)c2cccc(F)c2)CC1`?
PG9 Ab binder: 0; ABCB6 inh 2: 96; Granule exo inh: 56*; VLA-4 inh: 17; NR1D1 modulator: 1; Granule exo CP1: -5

How did Cc1ccc(Cl)cc1N1CCN(S(=O)(=O)c2cccc(S(=O)(=O)N3CCCC3)c2)CC1 do in these assays?
PG9 Ab binder: -2; ABCB6 inh 2: 97; Granule exo inh: 77*; VLA-4 inh: 17; NR1D1 modulator: 3; Granule exo CP1: -7

How did C[C@H](O)[C@@H]1CN2CCc3c([nH]c4cccc(-c5ccccc5)c34)[C@@H]2C[C@@H]1N(C)C(=O)c1ccco1 do in these assays?
NR1D1 modulator: -2

How did CCN(Cc1ccc(OC)c(COC)c1)CC1CCCN(CCc2cccc(OC)c2)C1 (configuration not stated) do in these assays?
PG9 Ab binder: -2; ABCB6 inh 2: 105; Granule exo inh: 72*; VLA-4 inh: 8; NR1D1 modulator: 5; Granule exo CP1: -12

What do the screens show for `CCOc1ccc(C(=O)CCN2CCCCCC2)cc1`?
PG9 Ab binder: -1; ABCB6 inh 2: 104; Granule exo inh: 101*; VLA-4 inh: 10; NR1D1 modulator: -3; Granule exo CP1: 64*

Results for O=C(NCC1CCCCC1)c1cccc(-c2ccc(O)cc2)c1 ?
PG9 Ab binder: 2; ABCB6 inh 2: 104; Granule exo inh: 59*; VLA-4 inh: 2; NR1D1 modulator: 1; Granule exo CP1: -4

Results for O=C(NCCc1ccccc1Cl)[C@@H]1CCCN1C(=O)[C@@H](NS(=O)(=O)c1ccc(F)cc1F)C1CCCCC1 ?
PG9 Ab binder: 0; NR1D1 modulator: -1

What do the screens show for `Cc1ccc(CSc2ccc(S(=O)(=O)N3CCOCC3)cn2)cc1`?
PG9 Ab binder: -1; ABCB6 inh 2: 97; Granule exo inh: 4; VLA-4 inh: 8; NR1D1 modulator: 1

What do the screens show for `Cc1ccc2sc(N(CCCN(C)C)C(=O)c3ccc(S(=O)(=O)N(C)Cc4ccccc4)cc3)nc2c1C`?
PG9 Ab binder: -1; ABCB6 inh 2: 98; Granule exo inh: 66*; VLA-4 inh: 14; NR1D1 modulator: 10; Granule exo CP1: 58
